# In the supplement of paper PMC8728848:
# Many of the other results were omitted from the sample, so the strongest signals are more common in it than they were.
# How the values were obtained:
# Test in all cases: glycan array binding signal (z-score within array); higher = stronger binding
# Conditions in all cases: glycan notation: IUPAC condensed, linker removed
# [1] = target: Fuc(a1-2)Gal(b1-3)GalNAc(a1-3)[Fuc(a1-2)]Gal(b1-4)Glc
# Method in brief: (§1)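 The binding signal is a Z-score computed within each array. Data were drawn from 3228 arrays in the Consortium for Functional Glycomics database, restricted to those with a known protein sequence. Scores were averaged over arrays of the same protein sequence at different concentrations or buffers, and over linkers, and negative values can be taken as non-binding.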
# [2] = target: Fuc(a1-2)Gal(b1-3)GlcNAc(b1-3)GalNAc
# Method in brief: as §1
# [3] = target: Fuc(a1-2)Gal(b1-3)GlcNAc(b1-3)[Neu5Ac(a2-6)Gal(b1-4)GlcNAc(b1-6)]Gal(b1-4)Glc
# Method in brief: as §1
# [4] = target: Fuc(a1-2)Gal(b1-4)GlcNAc(b1-3)Gal(b1-4)GlcNAc
# Method in brief: as §1
# [5] = target: Fuc(a1-2)Gal(b1-4)GlcNAc(b1-3)Gal(b1-4)GlcNAc(b1-3)Gal(b1-4)GlcNAc
# Method in brief: as §1
# [6] = target: Fuc(a1-2)Gal(b1-4)[Fuc(a1-3)]GlcNAc(b1-2)Man(a1-3)[Fuc(a1-2)Gal(b1-4)[Fuc(a1-3)]GlcNAc(b1-2)Man(a1-6)]Man(b1-4)GlcNAc(b1-4)[Fuc(a1-6)]GlcNAc
# Method in brief: as §1
# [7] = target: Fuc(a1-2)Gal(b1-4)[Fuc(a1-3)]GlcNAc(b1-3)Gal(b1-4)[Fuc(a1-3)]GlcNAc(b1-3)Gal(b1-4)[Fuc(a1-3)]GlcNAc
# Method in brief: as §1
# [8] = target: Fuc(a1-2)Gal3S(b1-4)GlcNAc
# Method in brief: as §1
# [9] = target: Fuc(a1-2)[Gal(a1-3)]Gal(b1-4)GlcNAc
# Method in brief: as §1
# [10] = target: Fuc(a1-2)[Gal(a1-3)]Gal(b1-4)GlcNAc(b1-2)Man
# Method in brief: as §1
# [11] = target: Fuc(a1-2)[GalNAc(a1-3)]Gal(b1-4)GlcNAc(b1-2)Man(a1-3)[Fuc(a1-2)[GalNAc(a1-3)]Gal(b1-4)GlcNAc(b1-2)Man(a1-6)]Man(b1-4)GlcNAc(b1-4)GlcNAc
# Method in brief: as §1
# [12] = target: Fuc(a1-2)[GalNAc(a1-3)]Gal(b1-4)GlcNAc(b1-3)Gal(b1-4)GlcNAc
# Method in brief: as §1
# [13] = target: Fuc(a1-2)[GalNAc(a1-3)]Gal(b1-4)GlcNAc(b1-6)GalNAc
# Method in brief: as §1
# [14] = target: Fuc(a1-3)[Gal(b1-4)]GlcNAc(b1-6)[Gal(b1-3)GlcNAc(b1-3)]Gal(b1-4)Glc
# Method in brief: as §1
# [15] = target: Fuc(a1-3)[GalNAc(b1-4)]GlcNAc
# Method in brief: as §1
# Gal(a1-3)Gal(b1-3)GlcNAc = target: Gal(a1-3)Gal(b1-3)GlcNAc
# Method in brief: as §1
# [16] = target: Gal(b1-3)GlcNAc(b1-2)Man(a1-3)[GlcNAc(b1-4)][Gal(b1-3)GlcNAc(b1-2)Man(a1-6)]Man(b1-4)GlcNAc(b1-4)GlcNAc
# Method in brief: as §1
# [17] = target: Gal(b1-3)GlcNAc(b1-3)Gal(b1-4)GlcNAc(b1-2)[Gal(b1-3)GlcNAc(b1-3)Gal(b1-4)GlcNAc(b1-6)]Man(a1-6)[Gal(b1-3)GlcNAc(b1-3)Gal(b1-4)GlcNAc(b1-2)Man(a1-3)]Man(b1-4)GlcNAc(b1-4)[Fuc(a1-6)]GlcNAc
# Method in brief: as §1
# [18] = target: Gal(b1-3)GlcNAc(b1-3)Gal(b1-4)GlcNAc(b1-3)Gal(b1-4)GlcNAc(b1-2)[Gal(b1-3)GlcNAc(b1-3)Gal(b1-4)GlcNAc(b1-3)Gal(b1-4)GlcNAc(b1-6)]Man(a1-6)[Gal(b1-3)GlcNAc(b1-3)Gal(b1-4)GlcNAc(b1-3)Gal(b1-4)GlcNAc(b1-2)Man(a1-3)]Man(b1-4)GlcNAc(b1-4)[Fuc(a1-6)]GlcNAc
# Method in brief: as §1
# [19] = target: Gal(b1-3)[Fuc(a1-4)]GlcNAc(b1-3)Gal(b1-3)[Fuc(a1-4)]GlcNAc
# Method in brief: as §1
# Gal(b1-4)Glc = target: Gal(b1-4)Glc
# Method in brief: as §1
# [20] = target: Gal(b1-4)GlcNAc(b1-3)Gal(b1-4)GlcNAc(b1-2)[Gal(b1-4)GlcNAc(b1-3)Gal(b1-4)GlcNAc(b1-6)]Man(a1-6)[Gal(b1-4)GlcNAc(b1-3)Gal(b1-4)GlcNAc(b1-2)Man(a1-3)]Man(b1-4)GlcNAc(b1-4)GlcNAc
# Method in brief: as §1
# [21] = target: Gal(b1-4)GlcNAc(b1-3)Gal(b1-4)GlcNAc(b1-3)Gal(b1-4)GlcNAc(b1-3)Gal(b1-4)GlcNAc(b1-2)[Gal(b1-4)GlcNAc(b1-3)Gal(b1-4)GlcNAc(b1-3)Gal(b1-4)GlcNAc(b1-3)Gal(b1-4)GlcNAc(b1-6)]Man(a1-6)[Gal(b1-4)GlcNAc(b1-3)Gal(b1-4)GlcNAc(b1-3)Gal(b1-4)GlcNAc(b1-3)Gal(b1-4)GlcNAc(b1-2)Man(a1-3)]Man(b1-4)GlcNAc(b1-4)[Fuc(a1-6)]GlcNAc
# Method in brief: as §1
# [22] = target: Gal(b1-4)GlcNAc(b1-6)Gal(b1-4)GlcNAc
# Method in brief: as §1
# Gal(b1-4)GlcNAc6P = target: Gal(b1-4)GlcNAc6P
# Method in brief: as §1
# Gal3S(b1-4)GlcNAc = target: Gal3S(b1-4)GlcNAc
# Method in brief: as §1
# GalNAc(a1-3)GalNAc = target: GalNAc(a1-3)GalNAc
# Method in brief: as §1
# GalNAc6S(b1-4)GlcNAc = target: GalNAc6S(b1-4)GlcNAc
# Method in brief: as §1
# Glc(b1-6)Glc = target: Glc(b1-6)Glc
# Method in brief: as §1
# [23] = target: GlcNAc(a1-3)Gal(b1-4)GlcNAc
# Method in brief: as §1
binder,measurement,setting,value
"MXA PilAct-eGFP (Myxococcus xanthus), Q59589 (protein) MRVSRFNPRNRGFTLIELMIVVAIIGILAAIAIPNFIKFQARSKQSEAKTNLKALYTAQKSFFSEKDRYSDFANEIGFAPERGNRYGYRVSAAAGDCEVRNAADLPVPAAGVPCISNDSFRFGANSAIDDPTPVVARFVPQGAAGWNTTLGVQPTIADCPNCNFFAGARGNADNEATFDDWVIAGFEGSGQVGPCSEAGNVASGTPYNTRNDVACDGAAQ",glycan array binding signal (z-score),[1],0.469
same,glycan array binding signal (z-score),[2],-0.348
same,glycan array binding signal (z-score),[3],-0.4
same,glycan array binding signal (z-score),[4],0.643
same,glycan array binding signal (z-score),[5],2.63
same,glycan array binding signal (z-score),[6],-0.459
same,glycan array binding signal (z-score),[7],-0.292
same,glycan array binding signal (z-score),[8],-0.55
same,glycan array binding signal (z-score),[9],0.335
same,glycan array binding signal (z-score),[10],-0.112
same,glycan array binding signal (z-score),[11],3.39
same,glycan array binding signal (z-score),[12],-0.546
same,glycan array binding signal (z-score),[13],0.269
same,glycan array binding signal (z-score),[14],-0.768
same,glycan array binding signal (z-score),[15],-1.22
same,glycan array binding signal (z-score),Gal(a1-3)Gal(b1-3)GlcNAc,-1.1
same,glycan array binding signal (z-score),[16],0.003
same,glycan array binding signal (z-score),[17],6.11
same,glycan array binding signal (z-score),[18],4.94
same,glycan array binding signal (z-score),[19],-2.03
same,glycan array binding signal (z-score),Gal(b1-4)Glc,-1.09
same,glycan array binding signal (z-score),[20],-0.993
same,glycan array binding signal (z-score),[21],3.46
same,glycan array binding signal (z-score),[22],0.221
same,glycan array binding signal (z-score),Gal(b1-4)GlcNAc6P,0.348
same,glycan array binding signal (z-score),Gal3S(b1-4)GlcNAc,-0.174
same,glycan array binding signal (z-score),GalNAc(a1-3)GalNAc,-1.12
same,glycan array binding signal (z-score),GalNAc6S(b1-4)GlcNAc,0.26
same,glycan array binding signal (z-score),Glc(b1-6)Glc,1.37
same,glycan array binding signal (z-score),[23],-0.245
